Source: PubChem BioAssay
The list is not random: actives were taken first. Their share in the collection is about 2.9%.
pPAFAH FP inh = pPAFAH (human) enzyme inhibition | hit rate 1.5% among 330,000 | AID 463082 | recombinant pPAFAH, FP-rhodamine probe fluorescence polarization | inhibition, % at 3.39 µM;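 active = inhibition above the mean inhibition across the screen plus 3 SD, cut at about 25% in these data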;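 note: inhibitors block binding of the rhodamine activity-based probe so polarization drops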
LYPLA2 counter = counter-screen for PME1 inhibitors: inhibitors of human LYPLA2 | O95372 | recombinant LYPLA2, FP-Rh probe fluorescence polarization | inhibition, % at 5.9 µM | hit rate 0.38% among 320,000;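 active = inhibition above the screen-wide mean plus 3 SD, limit set per campaign, cut at about 26% in these data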
Target sequence (O95372 whole entry, looked up): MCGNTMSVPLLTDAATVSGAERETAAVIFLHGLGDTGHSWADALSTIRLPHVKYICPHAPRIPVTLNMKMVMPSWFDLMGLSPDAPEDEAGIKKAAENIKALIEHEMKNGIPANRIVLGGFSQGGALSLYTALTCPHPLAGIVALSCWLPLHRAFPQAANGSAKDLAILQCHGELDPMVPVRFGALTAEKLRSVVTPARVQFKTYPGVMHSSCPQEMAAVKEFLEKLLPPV
PAFAH1B2 inh = PAFAH1B2 (human) inhibition; recombinant PAFAH1B2, FP-rhodamine activity probe, fluorescence polarization; hit rate 1.2% among 340,000; inhibition, % at 3.39 µM;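 active = inhibition above the mean of all tested compounds plus 3 SD, cut at about 24% in these data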
Target sequence (P68402 whole entry, looked up): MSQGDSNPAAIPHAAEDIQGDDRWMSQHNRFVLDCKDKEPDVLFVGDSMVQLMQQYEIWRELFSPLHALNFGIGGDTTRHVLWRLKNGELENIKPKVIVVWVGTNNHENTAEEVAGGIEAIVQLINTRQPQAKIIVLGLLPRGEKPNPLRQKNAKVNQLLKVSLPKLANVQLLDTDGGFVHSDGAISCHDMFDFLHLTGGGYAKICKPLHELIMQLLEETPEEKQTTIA
PAFAH2 inh = PAFAH2 (human) inhibition; recombinant PAFAH2, FP-rhodamine activity probe, fluorescence polarization; inhibition, % at 3.39 µM; hit rate 0.99% among 340,000;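 active = inhibition above the mean over all tested compounds plus 3 SD, cut at about 30% in these data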;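 note: inhibitors block probe labeling of enzyme so polarization drops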
LYPLA1 inh = counter-screen for PME1 inhibitors: inhibitors of human LYPLA1. recombinant LYPLA1, FP-Rh probe fluorescence polarization. inhibition, % at 5.9 µM. hit rate 0.16% among 320,000. AID 2174;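 active = inhibition above the mean of all tested compounds plus 3 SD, set per campaign, cut at about 14% in these data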;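 note: inhibitors block serine hydrolase probe labeling of LYPLA1 so polarization falls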
PAFAH1B3 inh = blocks human PAF acetylhydrolase 1B catalytic subunit 3; recombinant PAFAH1B3, FP-rhodamine probe, fluorescence polarization; inhibition, % at 3.39 µM; hit rate 0.28% among 340,000; AID 492972;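 active = inhibition above the screen-wide average of all tested compounds plus 3 SD, cut at about 25% in these data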
Target sequence (Q15102 whole entry, looked up): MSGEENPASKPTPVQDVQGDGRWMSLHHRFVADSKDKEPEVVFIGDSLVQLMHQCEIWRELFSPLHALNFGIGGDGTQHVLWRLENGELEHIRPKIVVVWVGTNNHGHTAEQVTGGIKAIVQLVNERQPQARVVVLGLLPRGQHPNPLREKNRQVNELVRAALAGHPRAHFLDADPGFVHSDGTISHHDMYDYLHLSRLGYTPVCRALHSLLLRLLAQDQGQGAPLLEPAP
PAFAH2 confirm = PAFAH2 (human) inhibition, confirmed | shares compounds with PAFAH2 inh | recombinant PAFAH2, FP-rhodamine activity probe, fluorescence polarization | inhibition, % at 3.39 µM | hit rate 65% among 2,300;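 active = mean inhibition over three repeats above a set limit taken from the earlier primary screen, cut at about 30% in these data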;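 note: inhibitor blocks binding of rhodamine activity probe so polarization falls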
Each line names hits and unclear results; the compound was inactive in the other large screens (follow-up assays come after a bar, where shown).

CC1(NC(=O)N2CCCCC2)CCS(=O)(=O)C1 (stereo unspecified)	none
Cc1ncc(N=Nc2ccccc2Cl)c(-c2ccccc2)n1	none
O=C(OCC(=O)N1CCCc2ccccc21)c1cc(S(=O)(=O)N2CCOCC2)ccc1O	PAFAH2 inh 73 | PAFAH2 confirm 63
Cc1c(Cl)cnc(NC(=O)COC(=O)C2CC3CCCC(C2)C3=O)c1Cl (stereo unspecified)	none
O=C(COC(=O)C1CC1)Nc1c(Cl)cccc1C(F)(F)F	PAFAH2 inh 37.6 | PAFAH2 confirm inactive
COC1OC(COC(=O)c2ccccc2)C(OC(=O)c2ccccc2)C1OC(=O)c1ccccc1 (stereo unspecified)	none
CCOc1ccc(N2CC(C(=O)Nc3ccccc3C(=O)NC3CC3)CC2=O)cc1 (stereo unspecified)	none
O=C(COC(=O)c1n[nH]c2ccccc12)Nc1cccc(S(=O)(=O)N2CCOCC2)c1	PAFAH2 inh 50 (no result: pPAFAH FP inh, LYPLA2 counter, LYPLA1 inh) | PAFAH2 confirm 32
CC(C)CSc1nc2c(c(=O)[nH]c(=O)n2C)n1CCc1ccccc1	none
CC(=O)Nc1ccc(C(=O)OCC(=O)NC(=O)NC2CCCCC2)cc1	PAFAH2 inh 53 | PAFAH2 confirm 39
CCOc1ccc(C(=O)OCC(=O)NC2CCCC2)cc1OCC	PAFAH2 inh 84 | PAFAH2 confirm 82
O=C(O)CCCN1C(=O)/C(=C\c2ccco2)SC1=S	none (no result: pPAFAH FP inh, LYPLA2 counter, LYPLA1 inh)
Cc1cnc(C(=O)OCC(=O)Nc2cc(S(=O)(=O)N3CCCCC3)ccc2Cl)cn1	none
Clc1cccc(CNc2nnnn2-c2ccccc2)c1	none
O=C1CCCC/C=C\C[C@H](CC(=O)N(CCO)Cc2ccccc2)C(=O)N[C@@H](c2ccccc2)CO1	PAFAH2 inh 48 (no result: LYPLA2 counter, LYPLA1 inh) | PAFAH2 confirm 33
Clc1ccc2c(c1)c1ccccc1n2CN1CCOCC1	none
COc1cc(/C=C(\C#N)C(=O)NCC2CCCO2)ccc1O (stereo unspecified)	none
COc1ccccc1CNC(=O)COC(=O)c1ccc(C)s1	PAFAH2 inh 75 | PAFAH2 confirm 62
Cc1[nH]c2ccccc2c1/C=N/NC(=O)c1cccc(S(=O)(=O)Nc2ccccc2Cl)c1	none
Cc1sc2nc(-c3ccco3)oc(=O)c2c1C	PAFAH2 inh 62 | PAFAH2 confirm 47
Cc1cccc(-n2ncc3c(NCCCN4CCCC4=O)ncnc32)c1	none
COc1ccccc1CNC(=O)COC(=O)/C=C/c1cccs1	PAFAH2 inh 50 | PAFAH2 confirm 37
O=C(Nc1ccnn1C1CCN(Cc2cc3ccccc3[nH]2)CC1)C1CCOC1 (stereo unspecified)	none
Clc1ccc(-c2nnc3sc(-c4ccc(Br)o4)nn23)cc1	none
O=C(CCCOC(=O)c1ccc(O)cc1)c1ccccc1	PAFAH2 inh 49.9 (no result: LYPLA2 counter, LYPLA1 inh) | PAFAH2 confirm 44.8
O=C(COC(=O)CN1C(=O)C2CCCCC2C1=O)NNC(=O)c1ccc(Cl)cc1 (stereo unspecified)	none
CCCS(=O)(=O)c1ccc(COC(=O)c2ccc(NC(C)=O)cc2)cc1	PAFAH2 inh 30 | PAFAH2 confirm inactive
CN(Cc1cnccn1)Cc1nc(Cc2ccccc2Cl)no1	none
C#Cc1ccc([C@H]2C=C(C(=O)OCC=C)O[C@@H](OCC)[C@@H]2CCCO)cc1	none
Cc1cc(C)c(OCC(=O)Nc2ccccn2)c([N+](=O)[O-])c1	PAFAH2 inh 33 | PAFAH2 confirm inactive
CCCCCCCCCCCC1=C(O)C(=O)C=C(O)C1=O	PAFAH2 inh 53 | PAFAH2 confirm 40
O=C(CN(C(=O)C1CSC(=O)C1)c1ccccc1F)NCc1ccc2c(c1)OCO2 (stereo unspecified)	none
O=C(CN(c1ccccc1)S(=O)(=O)c1ccc(F)cc1)NC1CCCCCC1	none
Cc1c(Cl)cnc(NC(=O)COC(=O)C2CC2)c1Cl	PAFAH2 inh 43.5 (no result: LYPLA2 counter, LYPLA1 inh) | PAFAH2 confirm inactive
C=C1CCN([C@H](C(=O)OCc2ccc(C)cc2)C(C)C)S(=O)(=O)c2ccccc21	PAFAH2 inh 126.0 | PAFAH2 confirm inactive
S=C(Nc1ccccc1)N1CCOCCOCCN(C(=S)Nc2ccccc2)CCOCCOCC1	none
CCC1c2ccc(C)n2CCN1C(=O)Nc1ccccc1OC (stereo unspecified)	none
COc1ccc(-c2nn3c(-c4ccccc4)nnc3s2)cc1	none
CC1CCC(NC(=O)COC(=O)c2ccc3ncsc3c2)CC1 (stereo unspecified)	PAFAH2 inh 83 | PAFAH2 confirm 69
O=C(O/N=C/c1cccc([N+](=O)[O-])c1)C1CC1	PAFAH2 inh 92 | PAFAH2 confirm 78
O=C(COC(=O)c1n[nH]c2ccccc12)NC1CCCCC1	PAFAH2 inh 80 (no result: LYPLA2 counter, LYPLA1 inh) | PAFAH2 confirm 68
Cc1ccnc(Nc2nc(-c3ccc(O)cc3)cs2)c1	none
O=C(COC(=O)c1ccc2c(c1)OCCO2)Nc1cccc(S(=O)(=O)N2CCOCC2)c1	PAFAH2 inh 65 | PAFAH2 confirm 56
Cc1ccccc1OCCOc1cccc(/C=N/NC(=O)Cc2nnc(N)s2)c1	PAFAH2 inh 33 | PAFAH2 confirm inactive
CC(=O)c1cccc(NC(=O)c2c(F)c(F)c(F)c(F)c2F)c1	none
COc1cc(C(CC(=O)N2CCN(c3ccccc3)CC2)c2c(OC)cc(OC)c3ccc(=O)oc23)cc(OC)c1OC (stereo unspecified)	none
CC(C)Oc1ccc(C(=O)OCC(=O)NC(=O)NC2CCCC2)cc1	PAFAH2 inh 41 | PAFAH2 confirm 34
CC1CC1C(=O)OCC(=O)Nc1cc(S(=O)(=O)N2CCCCC2)ccc1Cl (stereo unspecified)	PAFAH2 inh 72 (no result: LYPLA2 counter, LYPLA1 inh) | PAFAH2 confirm 60
Cc1csc(=Nc2cccnc2)n1Cc1ccco1	none
O=C(O/N=C1\CCCc2ccccc21)c1cccs1	PAFAH2 inh 42 | PAFAH2 confirm inactive
O=C(COC(=O)C1CC2C=CC1C2)Nc1cccc(S(=O)(=O)N2CCOCC2)c1 (stereo unspecified)	PAFAH2 inh 41 | PAFAH2 confirm inactive
Cc1cccc(C(=O)O/N=C(\N)CS(=O)(=O)c2ccccc2)c1	PAFAH2 inh 44 | PAFAH2 confirm 36
O=[N+]([O-])c1ccc(/C=C/C2=NN(c3ccccc3)C(c3ccco3)C2)o1 (stereo unspecified)	none (no result: pPAFAH FP inh, LYPLA2 counter, LYPLA1 inh)
O=C(COC(=O)c1ccc(F)cc1F)NCCC1=CCCCC1	PAFAH2 inh 47 | PAFAH2 confirm 31
C#CCOc1coc(COC(=O)c2ccccc2)cc1=O	PAFAH2 inh 50 | PAFAH2 confirm 30
Cc1ccn(C(=O)c2ccc(NC(=O)C3CCCCC3)cc2)n1	PAFAH2 inh 33 | PAFAH2 confirm 45
COc1ccc(/C=C/C(=O)OCC(=O)NCCCc2ccccc2)cc1OC	PAFAH2 inh 52 (no result: LYPLA2 counter, LYPLA1 inh) | PAFAH2 confirm 40
Cc1cc(O)c(/C=N/OCc2ccc(Cl)cc2Cl)c(=O)o1	PAFAH2 inh 85 | PAFAH2 confirm 77
CN1CCC(=O)N([C@H](CSc2ccc(Br)cc2)Cc2ccccc2)CC1	none
O=C(CCC(=O)N1CCN(c2ccccc2)CC1)Nc1nnc(C2CCCCC2)s1	none
